# Test results taken from the supplement of paper PMC8728848.
# The full list was thinned out, with the strongest signals kept by preference.
# B1: Threefoil (Haloarcula marismortui) (protein)
# chain: GSSHHHHHHHHHHSSGLVPRGSHMGDGYYKLVARHSGKALDVENASTSDGANVIQYSYSGGDNQQWRLVDLGDGYYKLVARHSGKALDVENASTSDGANVIQYSYSGGDNQQWRLVDLGDGYYKLVARHSGKALDVENASTSDGANVIQYSYSGGDNQQWRLVDL
# Assays:
# Assay in all cases: glycan array binding signal (z-score within array); higher = stronger binding
# Conditions in all cases: glycan notation: IUPAC condensed, linker removed
# [1] = biological target: Gal(b1-4)GlcNAc(b1-3)Gal(b1-4)GlcNAc(b1-3)Gal(b1-4)GlcNAc(b1-3)Gal(b1-4)GlcNAc(b1-3)Gal(b1-4)GlcNAc(b1-2)Man(a1-3)[Gal(b1-4)GlcNAc(b1-3)Gal(b1-4)GlcNAc(b1-3)Gal(b1-4)GlcNAc(b1-3)Gal(b1-4)GlcNAc(b1-3)Gal(b1-4)GlcNAc(b1-2)Man(a1-6)]Man(b1-4)GlcNAc(b1-4)[Fuc(a1-6)]GlcNAc
# How it was run: (§1)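 The binding signal is a Z-score computed within each array and averaged over linkers. Arrays of the same protein sequence at different concentrations or buffers were also averaged together. Data originate from 3228 arrays in the Consortium for Functional Glycomics database, kept only where the protein sequence was available.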
# [2] = biological target: Gal(b1-4)GlcNAc(b1-3)Gal(b1-4)GlcNAc(b1-3)Gal(b1-4)GlcNAc(b1-3)Gal(b1-4)GlcNAc(b1-3)Gal(b1-4)GlcNAc(b1-2)[Gal(b1-4)GlcNAc(b1-3)Gal(b1-4)GlcNAc(b1-3)Gal(b1-4)GlcNAc(b1-3)Gal(b1-4)GlcNAc(b1-3)Gal(b1-4)GlcNAc(b1-6)]Man(a1-6)[Gal(b1-4)GlcNAc(b1-3)Gal(b1-4)GlcNAc(b1-3)Gal(b1-4)GlcNAc(b1-3)Gal(b1-4)GlcNAc(b1-3)Gal(b1-4)GlcNAc(b1-2)Man(a1-3)]Man(b1-4)GlcNAc(b1-4)[Fuc(a1-6)]GlcNAc
# How it was run: as §1
# [3] = biological target: Gal(b1-4)GlcNAc(b1-3)[Fuc(a1-3)GlcNAc(b1-6)]Gal(b1-4)Glc
# How it was run: as §1
# [4] = biological target: Gal(b1-4)GlcNAc(b1-6)[Gal(b1-4)GlcNAc(b1-3)]GalNAc
# How it was run: as §1
# Gal3S(b1-4)GlcNAc = biological target: Gal3S(b1-4)GlcNAc
# How it was run: as §1
# [5] = biological target: Gal3S(b1-4)[Fuc(a1-3)]GlcNAc6S
# How it was run: as §1
# Gal6P(b1-4)GlcNAc = biological target: Gal6P(b1-4)GlcNAc
# How it was run: as §1
# [6] = biological target: GalNAc(a1-3)GalNAc(a1-3)Gal(a1-4)Gal(b1-4)GlcNAc
# How it was run: as §1
# GalNAc(b1-4)GlcNAc = biological target: GalNAc(b1-4)GlcNAc
# How it was run: as §1
# [7] = biological target: Glc(a1-6)Glc(a1-6)Glc(a1-6)Glc
# How it was run: as §1
# [8] = biological target: GlcNAc(a1-4)Gal(b1-4)GalNAc
# How it was run: as §1
# [9] = biological target: GlcNAc(a1-4)Gal(b1-4)GlcNAc(b1-3)Gal(b1-4)GlcNAc(b1-3)Gal(b1-4)GlcNAc
# How it was run: as §1
# [10] = biological target: GlcNAc(b1-2)Man(a1-3)[GlcNAc(b1-4)][GlcNAc(b1-2)Man(a1-6)]Man(b1-4)GlcNAc(b1-4)[Fuc(a1-6)]GlcNAc
# How it was run: as §1
# GlcNAc(b1-3)Gal(b1-4)Glc = biological target: GlcNAc(b1-3)Gal(b1-4)Glc
# How it was run: as §1
# [11] = biological target: GlcNAc(b1-3)Gal(b1-4)GlcNAc(b1-2)Man(a1-3)[GlcNAc(b1-3)Gal(b1-4)GlcNAc(b1-2)Man(a1-6)]Man(b1-4)GlcNAc(b1-4)[Fuc(a1-6)]GlcNAc
# How it was run: as §1
# [12] = biological target: GlcNAc(b1-6)Gal(b1-4)GlcNAc
# How it was run: as §1
# GlcNAc(b1-6)GalNAc = biological target: GlcNAc(b1-6)GalNAc
# How it was run: as §1
# Man(b1-4)GlcNAc = biological target: Man(b1-4)GlcNAc
# How it was run: as §1
# [13] = biological target: Neu5Ac(a2-3)Gal(b1-3)GalNAc(b1-4)[Neu5Ac(a2-8)Neu5Ac(a2-3)]Gal(b1-4)Glc
# How it was run: as §1
# [14] = biological target: Neu5Ac(a2-3)Gal(b1-3)GlcNAc(b1-3)Gal(b1-3)GlcNAc
# How it was run: as §1
# [15] = biological target: Neu5Ac(a2-3)Gal(b1-3)GlcNAc(b1-3)GalNAc
# How it was run: as §1
# [16] = biological target: Neu5Ac(a2-3)Gal(b1-3)GlcNAc6S
# How it was run: as §1
# [17] = biological target: Neu5Ac(a2-3)Gal(b1-4)GlcNAc6S
# How it was run: as §1
# [18] = biological target: Neu5Ac(a2-3)Gal(b1-4)[Fuc(a1-3)]GlcNAc(b1-6)[Neu5Ac(a2-3)Gal(b1-3)]GalNAc
# How it was run: as §1
# [19] = biological target: Neu5Ac(a2-3)[GalNAc(b1-4)]Gal(b1-4)Glc
# How it was run: as §1
# [20] = biological target: Neu5Ac(a2-6)Gal(b1-4)GlcNAc(b1-3)Gal(b1-4)GlcNAc(b1-3)Gal(b1-4)GlcNAc
# How it was run: as §1
# [21] = biological target: Neu5Ac(a2-6)Gal(b1-4)GlcNAc(b1-3)GalNAc
# How it was run: as §1
# [22] = biological target: Neu5Ac(a2-6)GlcNAc(b1-4)GlcNAc(b1-4)GlcNAc
# How it was run: as §1
# [23] = biological target: Neu5Ac(a2-8)Neu5Ac(a2-3)[Gal(b1-3)GalNAc(b1-4)]Gal(b1-4)Glc
# How it was run: as §1
# [24] = biological target: Neu5Ac(b2-6)Gal(b1-4)GlcNAc
# How it was run: as §1
binder,measurement,setting,value
B1,glycan array binding signal (z-score),[1],2.83
same,glycan array binding signal (z-score),[2],3.49
same,glycan array binding signal (z-score),[3],3.85
same,glycan array binding signal (z-score),[4],0.738
same,glycan array binding signal (z-score),Gal3S(b1-4)GlcNAc,-0.158
same,glycan array binding signal (z-score),[5],-0.038
same,glycan array binding signal (z-score),Gal6P(b1-4)GlcNAc,-0.211
same,glycan array binding signal (z-score),[6],-0.227
same,glycan array binding signal (z-score),GalNAc(b1-4)GlcNAc,-0.003
same,glycan array binding signal (z-score),[7],-0.157
same,glycan array binding signal (z-score),[8],-0.271
same,glycan array binding signal (z-score),[9],-0.208
same,glycan array binding signal (z-score),[10],-0.223
same,glycan array binding signal (z-score),GlcNAc(b1-3)Gal(b1-4)Glc,-0.299
same,glycan array binding signal (z-score),[11],-0.052
same,glycan array binding signal (z-score),[12],0.035
same,glycan array binding signal (z-score),GlcNAc(b1-6)GalNAc,-0.181
same,glycan array binding signal (z-score),Man(b1-4)GlcNAc,0.763
same,glycan array binding signal (z-score),[13],-0.245
same,glycan array binding signal (z-score),[14],-0.139
same,glycan array binding signal (z-score),[15],-0.266
same,glycan array binding signal (z-score),[16],-0.17
same,glycan array binding signal (z-score),[17],-0.364
same,glycan array binding signal (z-score),[18],0.108
same,glycan array binding signal (z-score),[19],-0.269
same,glycan array binding signal (z-score),[20],-0.154
same,glycan array binding signal (z-score),[21],-0.163
same,glycan array binding signal (z-score),[22],-0.141
same,glycan array binding signal (z-score),[23],-0.146
same,glycan array binding signal (z-score),[24],-0.309
